# Source: PubChem BioAssay (Tox21)
# Results filed as inconclusive are left out. Where a call stands in place of a potency, no number is given. Values without a mark were called inactive. Activity calls are given as the source filed them. Calls follow the shape of the dose curve; as a rule, active = well fitted cell-killing curve with a large enough effect in the repeat runs; inconclusive = weak or mixed curves, or effect the other way; inactive = flat fitted curve, though single readings scatter.
# Key:
# [1] = cAMP Responsive Elements (CRE) small molecule antagonists, cell-based qHTS assay: qHTS cell viability counter screen (AID 2060913); details: CRE-bla HEK293T viability, CellTiter-Glo luminescence, 5 h; series mostly up to 92.4 µM; also: nearly all actives have a fitted effect of over 40% in size; also: potency is read from the fitted curve at half-maximal effect
# Outline: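 Cytotoxicity counter screen multiplexed with the CRE-bla antagonist read: HEK293T cells in DMEM with dialyzed FBS and 25 mM HEPES were treated 3 hrs under 0.25 uM final NKH477, then viability measured by CellTiter-Glo luminescence.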
# [2] = cAMP Responsive Elements (CRE) small molecule agonists, cell-based qHTS assay: qHTS cell viability counter screen (AID 2060914); details: CRE-bla HEK293T viability, CellTiter-Glo luminescence, 5 h; series mostly up to 92.4 µM;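 also: viability read after 3 h of compound exposure; nearly all actives have a fitted effect of over 50% in size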
# Outline: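 HEK 293T CRE-bla; DMEM + 10% dialyzed FBS, 25 mM HEPES; 18 h pre-incubation; compound 3 h, 37 °C/5% CO2; CellTiter-Glo added after reporter read; luminescence after 30 min RT.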
compound,measurement,setting,value
CC(C)(C)C1=CC(=O)C=C(C(C)(C)C)C1=O,Potency,[1],inactive
COc1ccc(S(=O)(=O)Nc2nnc(CC(C)C)s2)cc1,Potency,[1],inactive
CC(C)CCCC(C)NCCC(C)C (stereo unspecified),Potency,[1],inactive
CCN(CC)CCOc1ccc(C(O)(Cc2ccc(Cl)cc2)c2ccc(C)cc2)cc1 (stereo unspecified),Potency,[1],26.6 µM (active)
COc1cc(Cl)ccc1Oc1ccc(Cl)cc1Cl,Potency,[1],inactive
[Cu+],Potency,[1],inactive
CC[C@H]1CN2CCc3cc(OC)c(OC)cc3[C@@H]2C[C@@H]1C[C@H]1NCCc2cc(OC)c(OC)cc21,Potency,[1],inactive
CCCCC(C)C(=O)O (stereo unspecified),Potency,[1],inactive
CC(C)OC(=O)C(C)(C)Oc1ccc(C(=O)c2ccc(Cl)cc2)cc1,Potency,[1],inactive
CCCC1CCC(=O)CC1,Potency,[1],inactive
On1nnc2ccccc21,Potency,[1],inactive
O=C1C(CCS(=O)c2ccccc2)C(=O)N(c2ccccc2)N1c1ccccc1 (stereo unspecified),Potency,[1],inactive
CCC(C)N (stereo unspecified),Potency,[1],inactive
Cc1ccco1,Potency,[1],inactive
CC1=CCC2CC1C2(C)C (stereo unspecified),Potency,[1],inactive
O=C(O)/C=C/c1ccc(O)c(O)c1,Potency,[1],inactive
CCCCCCCCCCCCCC[P+](CCCC)(CCCC)CCCC (tested in a mixture with another compound),Potency,[1],2.45 µM (active)
COC(C(=O)O)c1ccccc1 (stereo unspecified),Potency,[1],inactive
Nc1nc(CC(=O)O)cs1,Potency,[1],inactive
Cc1cc2c(OCC(CNC(C)(C)C)OC(=O)c3ccccc3)cccc2[nH]1 (stereo unspecified),Potency,[1],inactive
CC(C)(C)C(=O)OCOP(=O)(COCCn1cnc2c(N)ncnc21)OCOC(=O)C(C)(C)C,Potency,[1],inactive
CC(C)OC(=O)C(O)(CC(=O)O)CC(=O)O,Potency,[1],inactive
COC(=O)[C@H]1[C@H]2C[C@@H]3c4[nH]c5cc(OC)ccc5c4CCN3C[C@H]2C[C@@H](OC(=O)/C=C/c2ccc(O)c(OC)c2)[C@@H]1OC,Potency,[1],inactive
CNC(=O)NC,Potency,[1],inactive
O=C1OC(OC(=O)c2cccnc2Nc2cccc(C(F)(F)F)c2)c2ccccc21 (stereo unspecified),Potency,[1],inactive
CCCC(=O)O[C@]1(C(=O)CC)CC[C@H]2[C@@H]3CCC4=CC(=O)CC[C@]4(C)[C@H]3[C@@H](O)C[C@@]21C,Potency,[1],inactive
CCCCCCCC/C=C\CCCCCCCC(=O)OC,Potency,[1],inactive
CN(C)C(=O)C1(N2CCCCC2)CCN(CC[C@@]2(c3ccc(Cl)c(Cl)c3)CN(C(=O)c3ccccc3)CCO2)CC1,Potency,[1],64.1 µM (active)
COc1ccccc1/C=C/C=O,Potency,[1],inactive
O=S(=O)(Oc1ccc(Cl)cc1)c1ccccc1,Potency,[1],inactive
CCCCNc1ccc(C(=O)OCCOCCOCCOCCOCCOCCOCCOCCOCCOC)cc1,Potency,[1],inactive
Cc1c(NC(C)C)c(=O)n(-c2ccccc2)n1C,Potency,[1],inactive
O=C(Nc1ccc(Cl)cc1)Nc1ccc(Cl)c(C(F)(F)F)c1,Potency,[1],26.6 µM (active)
CC(C)=CCC1=C(O)c2ccccc2C(=O)C1=O,Potency,[1],inactive
CN(CC1(C)CCCO1)S(=O)(=O)c1ccc(Cl)c(S(N)(=O)=O)c1 (stereo unspecified),Potency,[1],inactive
CN(C)[C@@H]1C(=O)C(C(N)=O)=C(O)[C@@]2(O)C(=O)C3=C(O)c4c(O)ccc(Cl)c4[C@@H](O)[C@H]3C[C@@H]12,Potency,[1],inactive
Cc1cccc(C(=O)O)c1O,Potency,[1],inactive
Nc1cccc(O)c1,Potency,[1],inactive
CN(C)CCCNCCCN,Potency,[1],inactive
FC(F)(F)C(F)(F)C(F)(F)C(F)(F)C(F)(F)C(F)(F)CCI,Potency,[1],inactive
Cc1ccc(N)cc1S(=O)(=O)O,Potency,[1],inactive
CCS(=O)(=O)c1ccc(OC)c(C(=O)OC)c1,Potency,[1],inactive
CC(CC1c2ccccc2CCc2ccccc21)CN(C)C (stereo unspecified),Potency,[1],inactive
C=CCOCC(CC)(CO)COCC=C,Potency,[1],inactive
NCCNCCO,Potency,[1],inactive
O=C(CCCN1CCC(O)(c2cccc(C(F)(F)F)c2)CC1)c1ccc(F)cc1,Potency,[1],inactive
ClC1=C(Cl)C(Cl)(Cl)C(Cl)=C1Cl,Potency,[1],inactive
Cc1cccc2n[nH]nc12,Potency,[1],inactive
COc1ccc(C(=O)c2ccc(C)cc2)c(O)c1,Potency,[1],inactive
CCN(CC#N)c1cccc(C)c1,Potency,[1],inactive
CCN1CCN(C(=O)N[C@@H](C(=O)N[C@@H]2C(=O)N3[C@@H]2SC(C)(C)[C@H]3C(=O)O)c2ccccc2)C(=O)C1=O,Potency,[1],inactive
CCc1ccc(C(=O)C(C)CN2CCCCC2)cc1 (stereo unspecified),Potency,[1],inactive
CCC(C)O (stereo unspecified),Potency,[1],inactive
COc1cccc(OC)c1,Potency,[1],inactive
Nc1ccc([N+](=O)[O-])cc1O,Potency,[1],inactive
CCOc1cc([N+](=O)[O-])c(OCC)cc1N1CCOCC1,Potency,[1],inactive
CCC(C)OC(=O)c1ccc(O)cc1 (stereo unspecified),Potency,[1],inactive
C=CCOCC(O)CCl (stereo unspecified),Potency,[1],inactive
Cc1ccnc2c1NC(=O)c1cccnc1N2C1CC1,Potency,[1],inactive
O=C(OCCOCCOC(=O)c1ccccc1)c1ccccc1,Potency,[1],inactive
Cn1c(=O)c2c(ncn2CCO)n(C)c1=O,Potency,[1],inactive
CO[C@]1(NC(=O)CSC(F)F)C(=O)N2C(C(=O)O)=C(CSc3nnnn3CCO)CO[C@H]21,Potency,[1],inactive
COc1cc(C(=O)NCc2ccc(OCCN(C)C)cc2)cc(OC)c1OC,Potency,[1],inactive
CC1=C(Br)C(=O)C(Br)=C/C1=C(/c1ccccc1S(=O)(=O)O)c1cc(Br)c(O)c(Br)c1C,Potency,[1],inactive
COC(C)(C)CC(C)=O,Potency,[1],inactive
OC[C@H]1O[C@@H]2O[C@H]3[C@H](O)[C@@H](O)[C@@H](O[C@H]4[C@H](O)[C@@H](O)[C@@H](O[C@H]5[C@H](O)[C@@H](O)[C@@H](O[C@H]6[C@H](O)[C@@H](O)[C@@H](O[C@H]7[C@H](O)[C@@H](O)[C@@H](O[C@H]1[C@H](O)[C@H]2O)O[C@@H]7CO)O[C@@H]6CO)O[C@@H]5CO)O[C@@H]4CO)O[C@@H]3CO,Potency,[1],inactive
CN1CCN(Cc2cc(-c3ccc4[nH]c(=O)oc4c3)co2)[C@@H](c2ccc(F)cc2)C1,Potency,[1],inactive
O=S(=O)(O)c1ccccc1,Potency,[1],inactive
CC1CCC(C(C)(C)S)C(=O)C1 (stereo unspecified),Potency,[1],inactive
CCC(C)c1nccnc1OC (stereo unspecified),Potency,[1],inactive
CCCCc1nc2cccnc2n1Cc1ccc(-c2ccccc2-c2nnn[nH]2)cc1,Potency,[1],inactive
Cc1ccc(S(=O)(=O)NC(=O)NC2CCCCC2)cc1,Potency,[1],inactive
COC(=O)CC(=O)OC,Potency,[1],inactive
O=C(c1ccc(OCCN2CCCCC2)cc1)c1c(-c2ccc(O)cc2)sc2cc(O)ccc12,Potency,[1],inactive
Cc1ccc2oc(CN(Cc3ccccc3)C(=O)Nc3c(F)cc(F)cc3F)c(-c3ccc(Cl)cc3)c2c1,Potency,[1],inactive
COC(=O)C1=C(C)NC(C)=C(C(=O)OCCN(C)Cc2ccccc2)C1c1cccc([N+](=O)[O-])c1 (stereo unspecified),Potency,[1],inactive
CCN(CC)CCOC(=O)C(c1ccccc1)c1ccccc1,Potency,[1],inactive
C=C1c2cccc(O)c2C(O)=C2C(=O)[C@]3(O)C(O)=C(C(N)=O)C(=O)[C@@H](N(C)C)[C@@H]3[C@@H](O)[C@H]12,Potency,[1],inactive
O=C1NCC2(CCN(CCc3ccccc3)CC2)O1,Potency,[1],inactive
BrCCCCCBr,Potency,[1],inactive
same,Potency,[2],inactive
Cc1ccccc1S,Potency,[1],inactive
same,Potency,[2],inactive
CCCCC(=O)O,Potency,[1],inactive
same,Potency,[2],inactive
O=C(O)CCC(=O)c1ccc(-c2ccccc2)cc1,Potency,[1],inactive
same,Potency,[2],inactive
CC(C)CNCC(C)C,Potency,[1],inactive
same,Potency,[2],inactive
C[C@@H](Oc1ccc(CNC(=O)c2cccnc2Oc2ccc3c(c2)OCO3)c(F)c1)C(=O)O,Potency,[1],13.7 µM (active)
same,Potency,[2],inactive
C=CC(=O)NC(C)C,Potency,[1],inactive
same,Potency,[2],inactive
CCCCCCCCCCCCc1ccccc1,Potency,[1],inactive
same,Potency,[2],inactive
CCCCCCOC(=O)CCC,Potency,[1],inactive
same,Potency,[2],inactive
O=C1OCCN1/N=C/c1ccc([N+](=O)[O-])o1,Potency,[1],inactive
same,Potency,[2],inactive
C[C@](N)(Cc1ccc(O)c(O)c1)C(=O)O,Potency,[1],inactive
same,Potency,[2],inactive
Nc1ccc(N=Nc2ccccc2)c(N)c1,Potency,[1],inactive
same,Potency,[2],inactive
c1ccc(Oc2ccccc2)cc1,Potency,[1],inactive
same,Potency,[2],inactive
CC(C)=CCCC(C)C=O (stereo unspecified),Potency,[1],inactive
same,Potency,[2],inactive
Nc1ccc(Oc2ccc(Cl)cc2)cc1,Potency,[1],inactive
same,Potency,[2],inactive
CC1(C)[C@@H](OC(=O)CCC(=O)O)CC[C@]2(C)[C@H]3C(=O)C=C4[C@@H]5C[C@@](C)(C(=O)O)CC[C@]5(C)CC[C@@]4(C)[C@]3(C)CC[C@@H]12,Potency,[1],inactive
same,Potency,[2],inactive
CCN1CCCC1CNC(=O)c1cc(S(N)(=O)=O)ccc1OC (stereo unspecified),Potency,[1],inactive
same,Potency,[2],inactive
CC(C)(C)CC(C)(C)N,Potency,[1],inactive
same,Potency,[2],inactive
CC(C)(C)OC(=O)c1ccc(O)cc1,Potency,[1],inactive
same,Potency,[2],inactive
C=CC(=O)CC,Potency,[1],inactive
same,Potency,[2],inactive
C#CCN(C)Cc1ccccc1,Potency,[1],inactive
same,Potency,[2],inactive
COc1c(Br)cc(Br)c(C)c1Br,Potency,[1],inactive
same,Potency,[2],inactive
O=C(O)c1ccccc1OP(=O)(O)O,Potency,[1],inactive
same,Potency,[2],inactive
CCCSc1ccc2nc(NC(=O)OC)[nH]c2c1,Potency,[1],inactive
same,Potency,[2],inactive
CC(C)(N=C=O)c1cccc(C(C)(C)N=C=O)c1,Potency,[1],inactive
same,Potency,[2],inactive
CN1CCC[C@@H]1c1cccnc1,Potency,[1],inactive
same,Potency,[2],inactive
CC(=O)N(c1onc(C)c1C)S(=O)(=O)c1ccc(N)cc1,Potency,[1],inactive
same,Potency,[2],inactive
CCCCCCC1CCCC(=O)O1 (stereo unspecified),Potency,[1],inactive
same,Potency,[2],inactive
CCC(=O)OC(=O)CC,Potency,[1],inactive
same,Potency,[2],inactive
C[C@@H](c1ncncc1F)C(O)(Cn1cncn1)c1ccc(F)cc1F (stereo partly specified),Potency,[1],inactive
same,Potency,[2],inactive
CC(=O)C(=O)O,Potency,[1],inactive
same,Potency,[2],inactive
C/C=C/C(=O)CC,"viability change, negative = cytotoxic",[1],6.92% [at 18.9 µM]
same,"activity change, negative = cytotoxicity",[2],7.79% [at 18.9 µM]
CCCCCCCCCCCCCCCBr,Potency,[1],inactive
same,Potency,[2],inactive
C=Cc1ccncc1,Potency,[1],inactive
same,Potency,[2],inactive
CC1CCC2CC1C2(C)C (stereo unspecified),Potency,[1],inactive
same,Potency,[2],inactive
OCCN1CCN(CCCN2c3ccccc3Sc3ccc(C(F)(F)F)cc32)CC1,Potency,[1],inactive
same,Potency,[2],inactive
CC(C)=CCC/C(C)=C/C#N,Potency,[1],inactive
same,Potency,[2],inactive
O=c1oc2c(O)c(O)cc3c(=O)oc4c(O)c(O)cc1c4c23,"viability change, negative = cytotoxic",[1],2.4% [at 18.9 µM]
same,"activity change, negative = cytotoxicity",[2],-1.77% [at 18.9 µM]
CC1=CC(C)(C)Nc2ccccc21,Potency,[1],inactive
same,Potency,[2],inactive
O=C(C(=O)c1ccc(Br)cc1)c1ccc(Br)cc1,"viability change, negative = cytotoxic",[1],-3.96% [at 18.9 µM]
same,"activity change, negative = cytotoxicity",[2],-3.4% [at 18.9 µM]
COC(OC)C(C)c1ccccc1 (stereo unspecified),Potency,[1],inactive
same,Potency,[2],inactive
